# Measurements as given in PubChem BioAssay AID1508619 (National Center for Advancing Translational Sciences (NCATS), 2020).
# Inconclusive results are not listed. A call without a number means that no potency is given here. Active and inactive are the calls of the source. Calls follow the shape of the dose curve; as a rule, active = well fitted inhibition curve with a large enough effect; inconclusive = small, poorly fitted or top-dose-only effect; inactive = no such curve, though single readings can be large or run the other way.
# Test: Counterscreen qHTS for Identification of Calcium Integrin Binding Protein 1 (CIB1) Competitor
# Settings: series mostly up to 114 µM
# Source text: Assay Provider: Ulhas P. Naik, PhD
# Sidney Kimmel Medical College
# Thomas Jefferson University, Philadelphia, PA
# Primary function of platelets is to maintain hemostasis. At the site of vascular injury, platelets adhere to adhesive proteins such as collagen and von Willebrand factor. Adherent platelets are activated and generate soluble platelet agonists such as thrombin, ADP and thromboxane A2. Following exposure of circulating platelets to these agonists, results in platelet shape change, granule secretion and activation of platelet integrin alphaIIb-beta3. Ligand binding to activated integrin alphaIIb-beta3 triggers outside-in signaling, leading to platelet aggregation, stabilization of platelet plug, and clot retraction. Upon atherosclerotic plaque rupture also causes platelet plug formation, which underlies a number of cardiovascular diseases such as myocardial infraction and stroke. A number of anti-platelet drugs such as aspirin, clopidogrel, prasugrel, vorapaxar, and eptifibatide are currently available to prevent the thrombotic complications. However, these anti-platelet agents have several limitations including inherent variability in individual responses, developing resistance, and serious bleeding side effects. For these reasons they are not suitable for long-term protection. Based on the experiences with current anti-platelet drugs, it appears that the most useful therapeutic approach is to intersect the secondary responses such as integrin outside-in signaling or recruitment of platelets by TxA2 and secreted ADP. Compounds, which can largely preserve the primary hemostatic function of platelets but inhibit secondary response will be most desired therapeutic agents for treatment of cardiovascular disease.
# CIB1 is a calcium integrin binding protein, which specifically interact with the alphaIIb subunit of integrin alphaIIb-beta3. Binding of CIB1 to alphaIIb regulates the outside-in signaling in platelets, which is needed for thrombus stabilization and thrombus growth. […] Therefore, we propose that discovery of a small molecule that can prevent the association of CIB1 and alphaIIb-beta3 will be a potential anti-platelet agent that can block the thrombus formation without undue effect on hemostasis.
# To develop fluorescence polarization (FP) assay using fluorescently labeled alphaIIb peptide and CIB1 protein. Using FP assay characterize the binding affinity, competitive inhibition, and acceptable Z factor (0.5 to1) in order to perform the HTS to identify small molecule compound that can prevent CIB1 binding to platelet integrin alphaIIb-beta3. Active compounds were re-acquired and validated using confirmatory and counterscreens (using 100 nM scrambled peptide).
# [1] Naik MU, Nigam A, Manrai P, et al. CIB1 deficiency results in impaired thrombosis: the potential role of CIB1 in outside-in signaling through integrin alpha IIb beta 3. J Thromb Haemost. 2009;7(11):1906-1914. doi:10.1111/j.1538-7836.2009.03581.
# SEQUENCE No. (1, 2, 3, etc.); […] (e.g., Cells, Incubation, Reagent, etc.); VALUE and DESCRIPTION.
# 1; Reagent; 3 uL; Protein or buffer (4/3x)
# 2; Compound; 46 nL; Control inhibitor / compound library
# 3; Time; 15 min; Room temperature incubation
# 4; Reagent; 1 uL; Fluorescent labeled peptide (4x)
# 5; Time; 1000 rpm; Centrifuge
# 6; Time; 15 min; Room temperature incubation
# 7; Detection; Ex 480/ Em 540; ViewLux Fluorescence Read
# NOTES (numbers refer to sequence above)
# 1; Protein Mixture: C1B1-GST (final concentrations of 1 uM). Buffer composition: 5 mM HEPES pH 7.4, 125 mM NaCl, 5 mM CaCl2, 0.01% Tween20.
# 2; Control Inhibitor: unlabeled peptide (final concentration range 17.4 nM to 572 uM). Compound Library final concentration range 18.3 nM to 114 uM.
# 3; Room temperature incubation.
# 4; Fluorescent Labeled Peptide: FITC-alphaIIb (final concentration of 100 nM). Sequence of Scrambled peptide: Acetyl-[…]-FITC (purity is 95.37%).
# 6; Room temperature incubation.
# […]
# Potency is read from the fitted curve at half-maximal effect.
row,SMILES,Potency
1,C[n+]1cc2c3c(ccc2c2ccc4cc5c(cc4c21)OCO5)OCO3,inactive
2,O=C(O)c1ccc(O)c2ncc(N3CCC(N4CCOCC4)C3)cc12 (stereo not given),inactive
3,O=C1CCCC2=C1C(c1ccn[nH]1)N=C(Nc1nc3ccccc3o1)N2 (stereo not given),inactive
4,COc1ccc(CC(=O)Nc2ccc(S(=O)(=O)Nc3cc(C)on3)cc2)cc1C,inactive
5,COc1cc([C@H]2Oc3cc([C@H]4Oc5cc(O)cc(O)c5C(=O)[C@@H]4O)ccc3O[C@@H]2CO)ccc1O,inactive
6,NS(=O)(=O)c1ccc(Nc2nc(-c3ccccc3)cs2)cc1,44.7 µM (active)
7,C=Cc1c(C)c2cc3[nH]c(cc4nc(cc5nc(cc1[nH]2)C(C)=C5CCC(=O)O)C(CCC(=O)O)=C4C)c(C)c3C=C,25.1 µM (active)
8,O=c1c(O)c(-c2ccc(O)c(O)c2)oc2cc(O)cc(O)c12,inactive
9,NC(=O)c1ncn([C@@H]2O[C@H](CO)[C@@H](O)[C@@H]2O)c1O,inactive
10,Nc1ccc(CNc2ccc([S+](=O)([O-])Nc3nccs3)cc2)c(O)c1,50.1 µM (active)
11,N#Cc1ccc(NS(=O)(=O)c2ccc(NC(=O)Cc3ccc(Cl)c(Cl)c3)cc2)cc1,inactive
12,O=S(=O)(Nc1nccs1)c1ccc(Nc2nc(-c3ccccc3)cs2)cc1,50.1 µM (active)
13,Oc1cccc2cc(C3CC3)cnc12,inactive
14,COC(=O)c1ccc(O)c2ncc(-c3ccc(C(=O)N4CCNCC4)cc3)cc12,inactive
15,NC[C@H](O)c1ccc(O)c(O)c1,inactive
16,CC(O)c1ccc(-c2ccc3ncnc(N4CCOCC4)c3c2)o1 (stereo not given),inactive
17,O=C1CCCC2=C1C(c1ccncc1)N=C(Nc1nc3ccccc3o1)N2 (stereo not given),inactive
18,OCCOCCN1CCN(C(c2ccccc2)c2ccc(Cl)cc2)CC1 (stereo not given),inactive
19,O=S(=O)(c1ccc2nc(Cl)c(Cl)nc2c1)N1CCN(S(=O)(=O)c2c(F)cccc2F)CC1,inactive
20,Cn1cc(-c2[nH]c3cc(NC(=O)[C@H](N)C4CCCCC4)cc4c3c2C=NNC4=O)cn1,79.4 µM (active)

row,SMILES,Potency
1,C=C(CC)C(=O)c1ccc(OCC(=O)O)c(Cl)c1Cl,inactive
2,CS(=O)(=O)c1ccc(C(=O)OCC(=O)N2CCC(Cc3ccccc3)CC2)cc1[N+](=O)[O-],inactive
3,COc1ccc(C(=O)Nc2nc(-c3ccccc3)cs2)c(NS(=O)(=O)c2ccc(C)cc2)c1,inactive
4,CC1(C)N=C(Nc2nc3ccccc3o2)NC2=C1C(=O)CCC2,inactive
5,O=C(Nc1ccc(S(=O)(=O)N2CCOCC2)cc1)c1cc(Cl)ccc1NS(=O)(=O)c1ccc(Cl)s1,inactive
6,CC(C)(O)CCc1ccc(OCc2cc(-c3cccc(OC(F)F)c3)c3ncccc3c2)cc1,inactive
7,CCc1oc2ccccc2c1C(=O)c1cc(Br)c(O)c(Br)c1,inactive
8,COc1ccccc1Nc1cc2ccccc2c(=O)[nH]1,35.5 µM (active)
9,CCCC1CCN(C(=O)COC(=O)c2ccc(S(C)(=O)=O)c([N+](=O)[O-])c2)CC1,inactive
10,OCc1ccc(-c2ccc(-c3ccc(CO)s3)o2)s1,inactive
11,C/C(=C\c1ccc2c(c1)OCO2)C1Nc2cccc3cccc(c23)N1,12.6 µM (active)
12,CCN(CC)C(=S)SSC(=S)N(CC)CC,inactive
13,Cc1ccc(S(=O)(=O)Nc2cnccc2C(=O)Nc2nc3ccccc3s2)cc1,inactive
14,CCOc1ccc2nc3cc(N)ccc3c(N)c2c1,31.6 µM (active)
15,Cc1ccc(C)n1-c1cccc(C(=O)O)c1,inactive
16,CO[C@@H]1C(N(C)C(=O)c2ccccc2)C[C@H]2O[C@]1(C)n1c3ccccc3c3c4c(c5c6ccccc6n2c5c31)C(=O)NC4=O (stereo not given in full),22.4 µM (active)
17,O=C(O)C1=NC(C(=O)O)CC(C=CN2c3cc(O)c(OC4OC(CO)C(O)C(O)C4O)cc3CC2C(=O)O)=C1 (stereo not given),inactive
18,CC(=O)NC(c1cccs1)c1cc(Br)c2cccnc2c1O (stereo not given),inactive
19,CC1CCC2(C1)N=C(Nc1nc3ccccc3o1)NC1=C2C(=O)CCC1 (stereo not given),inactive
20,Cc1ccc(Cl)cc1NC(=O)c1nc[nH]c1C(=O)Nc1nc2ccccc2[nH]1,inactive
